According to PMC5540273 (PLoS ONE, 2017):

Tested on: CDKL2
Details: concentration: 1 μM, replicates: in singlicate; n = 1
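Further: KINOMEscan kinase panel screen.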

Compound	%Inh [%]
Cl.Cl.NCC(C(=O)Nc1cc(Br)c(-c2ccnc3[nH]ccc23)s1)c1ccccc1 (stereo not shown) [GSK1269851]	51
Cl.c1ccc(-c2ccc3c(Nc4ccc5[nH]ncc5c4)ccnc3c2)nc1 [GW440137]	40
NCCCC(NC(=O)c1cc(Br)c(-c2ccnc3[nH]ccc23)s1)c1ccccc1.O=C(O)C(F)(F)F.O=C(O)C(F)(F)F (stereo not shown) [GSK1287544]	40
Cl.Cl.NCC(NCc1ccc(-c2ccnc3[nH]ccc23)s1)c1ccccc1 (stereo not shown) [GSK1321565]	13
Cc1ccc(S(=O)(=O)Nc2ccc(Nc3nccc(Nc4cccc5[nH]ncc45)n3)cc2)cc1 [GSK581271]	22
O=C(Nc1cccc(Oc2ccc3nc(NC(=O)C4CC4)cn3n2)c1)c1ccccc1C(F)(F)F	26
COc1cccc(NC(=O)NC2CCN(c3ccnc(Nc4cc(OC)c(OC)c(OC)c4)n3)C2)c1 (stereo not shown) [GSK1379763]	52
Cl.Cl.NCC(NC(=O)c1cc(-c2ccccc2)c(-c2ccnc3[nH]ccc23)s1)c1ccccc1 (stereo not shown) [GSK1321561]	24
Cc1cccc(NC(=O)Nc2ccc(Oc3ncnc4ccn(C)c34)cc2)c1	5
COc1cc(Nc2nccc(-c3c(-c4cccc(NC(=O)c5c(F)cccc5F)c4)nn4ncccc34)n2)cc(OC)c1OC [GSK327238]	13
COc1cc(Nc2nccc(N3CCC(NC(=O)Nc4cccc(C(C)=O)c4)C3)n2)cc(OC)c1OC (stereo not shown) [GSK1379753]	46
Cc1ccc(C)c(NC(=O)NC2CCN(c3ccnc(Nc4ccc(F)cc4)n3)C2)c1 (stereo not shown) [GSK1379720]	35
COc1ccc(CNC(=O)NC2CCN(c3ccnc(Nc4ccc(F)cc4)n3)CC2)cc1 [GSK1379788]	22
Nc1ncc(-c2cccnc2)c2scc(-c3ccc4c(c3)CCN4C(=O)Cc3ccccc3)c12 [GSK683281]	29
O=C(Nc1n[nH]c2cc(-c3ccoc3)ccc12)C1CC1 [SB-738481]	87
O=c1[nH]cc(-c2ccc(N3CCOCC3)cc2)c2sc(-c3cn[nH]c3)cc12 [GSK2276055]	0
Nc1n[nH]c2cnc(-c3ccccc3)cc12 [SB-642124]	58
O=C(Nc1cccc(-c2nn3ccccc3c2-c2ccnc(Nc3cccc(C(F)(F)F)c3)n2)c1)c1c(F)cccc1F [GSK292658]	24
CN(c1ccc(NC(=O)Nc2cc(C(F)(F)F)ccc2F)cc1)c1ccnc(Nc2ccc(S(N)(=O)=O)cc2)n1 [GW809893]	99.9

Compound	%Inh [%]
CNC(=O)c1ccccc1Nc1nc(Nc2ccc(N3CCOCC3)cc2)ncc1Cl.Cl [GSK1576028]	35
COC(=O)Nc1nc2ccc(Oc3ccc(NC(=O)Nc4cc(C(F)(F)F)ccc4F)cc3)cc2n1C.Cl [GW692089]	40
COc1cc2c(cc1OCCN1CCNCC1)ncc1c3ccc(C#N)cc3[nH]c21	0
O=C(NC1CCN(c2ccnc(Nc3ccc(F)cc3)n2)C1)c1cc2ccccc2s1 (stereo not shown) [GSK1379716]	40
Oc1cc(Nc2ccnc3cc(I)ccc23)ccc1F [GW552771]	30
CCn1c(-c2nonc2N)nc2c(C#CC(C)(C)O)ncc(OCCCCN)c21.O=C(O)C(F)(F)F.O=C(O)C(F)(F)F [GSK507274]	53
CC(=O)Nc1nc2cnc(Nc3cc(NC(=O)c4cccc(C5(C#N)CC5)c4Cl)ccc3C)nc2s1	36
O=C(Nc1ccccc1F)NC1CCN(c2ccnc(Nc3ccc(F)cc3)n2)CC1 [GSK1379800]	17
O=C(Nc1n[nH]c2nc(-c3ccc(O)cc3)ccc12)C1CC1 [SB-710363]	96.6
c1ccc(Oc2ccc(Nc3ccnc4cc(-c5ccc(CNCCN6CCOCC6)o5)ccc34)cc2)nc1 [GW567145]	9
COc1cccc(C(=O)Nc2cccc(Oc3ccc4nc(NC(=O)C5CC5)cn4n3)c2)c1	26
Cc1occc1-c1ncc(OC[C@@H](N)Cc2c[nH]c3ccccc23)cc1-c1ccc2[nH]nc(C)c2c1.O=C(O)C(F)(F)F [GSK682037]	43
COCCOCCOc1cc2ncc3c4ccc(C#N)cc4[nH]c3c2cc1OC	7
Cn1cc(-c2ccc3c(c2)CCN3C(=O)Cc2cccc(Cl)c2)c2c(N)ncnc21 [GSK2606590]	42
O=C(Nc1cccc(-c2nn3ncccc3c2-c2ccnc(Nc3ccccc3)n2)c1)c1c(F)cccc1F [GSK198271]	30
CN(C)Cc1ccc(-c2ccc3c(Nc4ccc(Oc5ccccn5)cc4)ccnc3c2)o1 [GW567148]	11
C[C@@H](Oc1cc(-n2cnc3cc(-c4ccnc(NCCS(C)(=O)=O)c4)ccc32)sc1C(N)=O)c1ccccc1Cl [GSK907232]	12
O=C(O)C(F)(F)F.O=C(O)C(F)(F)F.O=c1[nH]ccc2nc(N[C@@H]3CCCNC3)nc(Nc3ccc(S(=O)(=O)N4CCOCC4)cc3)c12 [GSK2177277]	45
